Assay outcomes deposited in PubChem BioAssay by several laboratories.
KCC2 mod = modulators of human KCC2 chloride dependent transport; Q9H2X9; KCC2 cells, thallium flux FluoZin-2 fluorescence; B-score of Tl+ flux slope (higher = more flux/activation; lower = inhibition) at 10 µM; hit rate 2.2% among 190,000; AID 1456;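 active = thallium flux slope and its plate-corrected score both differing from the plate sample mean at a set confidence after two filtering rounds, in either direction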;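 note: slope of fluorescence scaled to starting intensity during 10 to 20 s after thallium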
RAM network inh = inhibitors of the yeast RAM network; S. cerevisiae dse1pr::URA3 reporter, 5-FOA growth OD615, 2 d; analog-sensitive cbk1-as2 kinase mutant strain; inhibition, % at 50 µM; hit rate 1.8% among 190,000;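 active = inhibition above a set limit, 3 SD over mean compound inhibition, cut at about 8.4% in these data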;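 note: inhibition rescues growth on 5-FOA so higher OD means more RAM inhibition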
ROMK primary = human ROMK K+ channel modulation, primary screen; B-score at 10 µM; AID 1918; hit rate 2% among 130,000; P48048; Tet-inducible ROMK, thallium flux fluorescence; actives lie on both sides;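 active = signal ratio slope over the read window, or its plate-corrected B-score, at least 3 SD from the plate mean, either direction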;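 note: B-score of the F/F0 ratio slope over 7 to 12 s after thallium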
Target sequence (P48048 whole entry, looked up): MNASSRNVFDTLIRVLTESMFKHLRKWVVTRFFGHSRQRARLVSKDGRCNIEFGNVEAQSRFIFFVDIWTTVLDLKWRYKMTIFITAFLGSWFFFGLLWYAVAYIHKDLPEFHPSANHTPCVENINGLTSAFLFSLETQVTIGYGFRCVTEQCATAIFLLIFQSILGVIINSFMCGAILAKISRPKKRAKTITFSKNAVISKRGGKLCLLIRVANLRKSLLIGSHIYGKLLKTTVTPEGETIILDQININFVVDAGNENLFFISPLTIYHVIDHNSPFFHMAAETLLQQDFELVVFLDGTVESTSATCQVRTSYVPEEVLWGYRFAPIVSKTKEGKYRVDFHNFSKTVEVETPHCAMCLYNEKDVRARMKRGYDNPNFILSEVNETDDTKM
S1P4 agonist = human S1P4 receptor agonism. hit rate 0.35% among 220,000. O95977. activation, % at 4.98 µM. S1P4-expressing cell line, agonist reporter assay; in the data active = activation above about 11%
S1P3 antagonist = S1P3 (human) receptor antagonism; Q99500; CHO S1P3 NFAT-BLA reporter, FRET fluorescence, antagonist mode; inhibition, % at 4.98 µM; hit rate 0.27% among 170,000;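 active = inhibition above the plate cutoff, the mean inhibition of test wells on that plate plus 3 SD, cut at about 28% in these data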;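 note: cells challenged with S1P at its EC80 of 0.8 µM; blue over green emission ratio from cleaved BLA substrate after 4 h stimulation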
Target sequence (Q99500 whole entry, looked up): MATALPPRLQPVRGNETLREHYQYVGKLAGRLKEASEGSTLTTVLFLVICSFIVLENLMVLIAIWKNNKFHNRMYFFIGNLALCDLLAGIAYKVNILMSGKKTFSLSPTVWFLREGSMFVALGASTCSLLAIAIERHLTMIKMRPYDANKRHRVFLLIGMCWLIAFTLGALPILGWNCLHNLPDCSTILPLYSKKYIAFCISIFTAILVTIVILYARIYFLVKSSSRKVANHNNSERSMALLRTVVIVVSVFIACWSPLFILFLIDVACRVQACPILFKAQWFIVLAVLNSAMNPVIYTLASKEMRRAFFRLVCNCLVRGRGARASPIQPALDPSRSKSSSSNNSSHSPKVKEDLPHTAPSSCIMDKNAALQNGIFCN
S1P4 antagonist = human S1P4 receptor antagonism | O95977 | S1P4-expressing cells, antagonist mode, reporter read-out | inhibition, % at 4.98 µM | hit rate 0.26% among 220,000 | AID 1510; in the data active = inhibition above about 29%
ROMK retest = human ROMK channel modulation, retest confirmation. AID 1917. shares compounds with ROMK primary. normalized thallium flux (F/F0 slope) at 10 µM. hit rate 54% among 3,000. ROMK thallium flux, fluorescence ratio; hits give low values;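 active = Flux at 10 µM at least 3 SD below or above vehicle control mean in one or both replicates; inconclusive = no clear call, values can overlap the other calls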
Each line names hits and unclear results; the compound was inactive in the other large screens (follow-up assays come after a bar, where shown). This is a sample that favours compounds with a hit; in the whole collection about 5.1% have one here.

O=C(COC(=O)Cc1ccc(Cl)cc1)Nc1ccc(OC(F)F)cc1	none (no result: ROMK primary)
COc1ccc(C(=O)c2no[n+]([O-])c2C(=O)c2ccc(OC)cc2)cc1	none (no result: ROMK primary) | ROMK retest inconclusive
COc1ccccc1N=Cc1c(C)c(C#N)c2[nH]c3ccccc3n2c1=O	ROMK primary -3.3 | ROMK retest 0.067
Cc1cccc(C(=O)N2CCC(=O)N(C(COCc3cccc(C(F)(F)F)c3)Cc3ccccc3)CC2)c1 (stereo not given)	ROMK primary -3.26 | ROMK retest 0.0585
O=c1c2ccccc2sn1-c1nccs1	ROMK primary -3.71 | ROMK retest inactive
COc1ccc2c(c1)c(C(O)CN1CCC(Cc3ccccc3)CC1)c(C)n2C (stereo not given)	none (no result: ROMK primary, S1P3 antagonist) | ROMK retest 0.058
O=C1C=C(NCCOC23CC4CC(CC(C4)C2)C3)C2(CCCCC2)O1	none
Cc1ccnc(NS(=O)(=O)c2ccc(NC(=O)CN3C(=O)CCC3=O)cc2)n1	ROMK primary 2.6 | ROMK retest inactive
Cc1cc[n+](-c2[nH]c(=O)sc2/C=N/N=C(\[O-])c2ccccc2)cc1C	ROMK primary -6.6 | ROMK retest 0.047
Cn1c(N)c(Sc2ccc(F)cc2)c(=O)n(C)c1=O	none
C/C(=N\NC(=O)c1ccccc1)c1cccc(Br)c1	none
COC(=O)c1cc(C(=O)N2CCN(c3ccccc3OC)CC2)cc([N+](=O)[O-])c1	none
COc1ccc(/C=N/n2c(SC)nnc2-c2ccccc2)c(OC)c1OC	ROMK primary 3.36 (no result: KCC2 mod) | ROMK retest inactive
NCCOc1ccc(C23CC4CC(CC(C4)C2)C3)cc1	ROMK primary -2.9 | ROMK retest 0.063
CC(C)COc1ccc(C/C(N)=N/n2cnnc2)cc1	none (no result: KCC2 mod)
O=C1c2[nH]nc(-c3ccccc3O)c2C(c2cccc(Cl)c2)N1CC1CCCO1 (stereo not given)	ROMK primary -2.4 (no result: KCC2 mod) | ROMK retest 0.052
COc1ccc(Cc2nn3c(-c4cc(OC)c(OC)c(OC)c4)nnc3s2)cc1	ROMK primary -2.6 (no result: KCC2 mod) | ROMK retest inconclusive
COc1ccccc1N=C(C)C1=C(O)CC(c2ccccc2)CC1=O (stereo not given)	ROMK primary 8 | ROMK retest inactive
Oc1cc2c(cc1O)C1c3ccc(O)c(O)c3OCC1(O)C2 (stereo not given)	none (no result: ROMK primary)
COCCCNC(=S)Nc1cccc2ncccc12	none
CCN(CC)S(=O)(=O)c1cc(NC(=O)CNc2c(C)n(C)n(-c3ccccc3)c2=O)ccc1C	none
O=C(N[C@@H](Cc1ccccc1)C(=O)NC1CCCCC1)c1ccco1	ROMK primary 1.92 (no result: S1P3 antagonist) | ROMK retest inactive
Cc1ccc(S(=O)(=O)N2CCCN(S(=O)(=O)c3ccc4c(c3)OCCO4)CC2)cc1	ROMK primary -3.8 (no result: KCC2 mod) | ROMK retest inconclusive
O=C(COc1ccc(S(=O)(=O)NC2CCCCC2)cc1)NC1CCCC1	none
CCN1C(=O)[C@@H]2[C@H](C1=O)[C@@H]1C[C@H]3C(=O)N(CC)C(=O)[C@H]3[C@@H]3C1=C(C(=O)N1C(=O)OC(=NCC4CC4)[C@]31C)[C@@H]2C	none (no result: RAM network inh, ROMK primary, S1P4 agonist, S1P3 antagonist, S1P4 antagonist)
CC(C(=O)N1CCCCCC1)c1ccc([N+](=O)[O-])cc1 (stereo not given)	none
Cn1cc(CN2CCC(C(O)c3cccs3)CC2)c(-c2cccc(Cl)c2)n1 (stereo not given)	none
O=C(COC(=O)c1ccc(NS(=O)(=O)c2cccs2)cc1O)NCc1ccccc1	ROMK primary 3.6 | ROMK retest inactive
COc1ccc(/C=C/C(=O)c2cc(Br)ccc2OC(=O)c2ccco2)cc1OC	none | ROMK retest inactive
Cc1cccc(N2C(=O)CCC2=O)n1	none
O=C(/C=C/c1cccnc1)c1cc(F)ccc1O	none (no result: RAM network inh, ROMK primary)
O=C(NCCO)C1CCN(S(=O)(=O)c2ccc(F)cc2)CC1	ROMK primary -6.9 (no result: KCC2 mod) | ROMK retest inactive
COc1cccc(CNC(=O)CCC2CCCN(C/C=C/c3ccccc3OC)C2)c1 (stereo not given)	ROMK primary -5.47 | ROMK retest 0.065
O=C(NCC(c1cccs1)N1CCOCC1)c1ccccc1NS(=O)(=O)c1cc([N+](=O)[O-])ccc1Cl (stereo not given)	none (no result: ROMK primary) | ROMK retest 0.068
CN(C)CCCNC(=O)c1cc(Br)ccc1O	none (no result: RAM network inh, ROMK primary)
O=C(Nc1cc(Cl)ccc1N1CCOCC1)c1cccnc1Cl	none (no result: RAM network inh, ROMK primary)
CCOC(=O)C1CCCN(C(=O)c2cnn3c(C(F)F)cc(-c4ccc(C)cc4)nc23)C1 (stereo not given)	S1P3 antagonist 76 (no result: KCC2 mod, ROMK primary) | ROMK retest inactive
Cc1ccnc(NS(=O)(=O)c2ccc(NC(=O)c3ccc(N4C(=O)CCC4=O)cc3)cc2)n1	none
O=C1CC(c2ccco2)CC2=C1C1c3ccccc3C(=O)N1c1ccccc1N2 (stereo not given)	ROMK primary 6.89 (no result: KCC2 mod) | ROMK retest 0.0978
O=C(Nc1ccccc1)N(C1=NCCCCS1)c1ccccc1	none (no result: ROMK primary) | ROMK retest inactive
CCN(CC)S(=O)(=O)c1ccc(C)c(NC(=S)N2CCN(Cc3ccc4c(c3)OCO4)CC2)c1	none
O=[N+]([O-])c1ccccc1/C=N/Nc1nnc(-c2ccccc2)c(-c2ccccc2)n1	none
CCN(c1ccccc1)S(=O)(=O)c1ccc(OC)c(NC(=O)CNCCc2ccccc2)c1	ROMK primary -6.6 | ROMK retest 0.05
COCc1ccc(C(=O)NC(C)c2cnn(-c3ccccc3C)c2C)o1 (stereo not given)	none
CCSc1nnc2nc(C)cc(C)n12	ROMK primary 1.9 (no result: S1P3 antagonist) | ROMK retest inactive
COc1ccccc1Nc1nc(-c2c(C)nc3ncccn23)cs1	none (no result: KCC2 mod)
O=C1OC(c2cccs2)=N/C1=C/c1ccc(-c2cccc(C(=O)O)c2)o1	none
Cn1c(SCC(=O)O)nnc1-c1ccc(NC(=O)c2ccc(Cl)c(Cl)c2)cc1	none (no result: RAM network inh)
O=C(COc1ncnc2ccccc12)Nc1ccc(S(=O)(=O)N2CCOCC2)cc1	none (no result: RAM network inh, ROMK primary)
Cc1cc(C)n2nc(SCC(=O)c3cc(C)n(-c4cc(C)on4)c3C)nc2n1	none (no result: KCC2 mod, ROMK primary) | ROMK retest inactive
Cc1cc(N2CCN(C(c3ccccc3)c3ccccc3)CC2)n2ncnc2n1	ROMK primary 1.5 (no result: KCC2 mod) | ROMK retest inconclusive
O=c1nc2n(c3ccc(Br)cc13)CCS2	none (no result: S1P3 antagonist)
Cn1c(=O)c2c(nc(N3CCN(c4ccccc4)CC3)n2CCCc2ccccc2)n(C)c1=O	none (no result: ROMK primary)
CN=c1scc(C)n1/N=C/c1ccc(O)cc1	none (no result: ROMK primary)
COc1ccc(CC2S/C(=N/N=C/c3ccc(O)cc3)NC2=O)cc1 (stereo not given)	none
Cc1c(C(=O)NC(C)C)sc2ncn(CC(=O)N3CCC(C)CC3)c(=O)c12	none (no result: ROMK primary, S1P3 antagonist)
Cn1c(=O)c2c(nc(N3CCN(Cc4ccccc4)CC3)n2CCCc2ccccc2)n(C)c1=O	none (no result: ROMK primary) | ROMK retest 0.058
